Compound activity (PubChem)
Only some compounds are listed: those with a hit (about 11% of all), similar ones and a draw of the others.
Pf growth 96h – P. falciparum growth inhibition at 96 hours; AID 504834; P. falciparum luciferase reporter growth, 96 h; Potency, µM (top dose mostly 28.7 µM), usual class: inhibitors; actives 6.9% (n = 320,000)
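Infected RBCs, 2% Hct / 0.05% parasitemia final; luciferase-reporter P. falciparum; cpd 96 h, 37 C, 5% CO2; luciferase detection reagent; luminescence.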
AMA1 RON2 block – disrupts binding of P. falciparum AMA1 to RON2. Potency, µM (top dose mostly 58.2 µM), actives largely listed as inhibitors. actives 0.2% (n = 360,000). AlphaScreen AMA1-biotinylated RON2 peptide binding; further: nearly all actives have a fitted effect of over 45% in size
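AMA1 (3D7) with his tag at 25 nM final met compounds first, then biotinylated RON2 peptide at 25 nM; detection used donor plus acceptor beads, 10 µg/mL apiece, read by AlphaScreen after 30 min at room temperature.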
Pf growth 48h – P. falciparum growth inhibition at 48 hours (one generation) | actives 5.9% (n = 310,000) | Potency, µM (highest dose often 28.7 µM), actives largely listed as inhibitors | AID 504832 | P. falciparum luciferase growth in erythrocytes, 48 h
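A one-generation exposure of luciferase-tagged malaria parasites in RPMI 1640/Albumax erythrocyte culture, 37 C and 5% CO2. Inhibition is inferred from decreased luminescence after adding detection reagent.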
Sm TGR inh – blocks Schistosoma mansoni thioredoxin glutathione reductase; actives 3% (n = 360,000); Potency, µM (series often up to 114 µM), most hits filed as inhibitors; purified TGR, DTNB reduction, TNB absorbance 405 nm; Q962Y6; further: nearly all actives have a fitted effect of over 60% in size
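Kinetic colorimetric format: TGR-catalysed, NADPH-driven DTNB reduction monitored via TNB absorbance. Enzyme dispensed at 20 nM; compound exposure 15 min at room temperature before reaction start.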
NS1 inh – blocks influenza NS1 protein function; Potency, µM (top dose mostly 46.1 µM); actives 0.4% (n = 270,000); AID 2326; calls by dose curve; further: actives are rising curves; nearly all actives have a fitted effect of over 50% in size
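In this qHTS, NS1 from influenza A is expressed in budding yeast, where it slows growth. Cells are switched from glucose to 2% galactose medium (pH 6.0, -URA), treated with compound, and growth recovery is read at OD600.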
Hits are given with their value; [ ] = remark or other dose. Unless noted, the call rests on the fitted dose curve; in most records, active means well fitted curve in the direction sought with a large enough effect; inconclusive means small, poorly fitted or top-dose-only effect, or another doubt; inactive means no such curve, though single readings can be large; an effect the other way counts as inactive or inconclusive.

Screening Cc1ccc(C)c(Nc2nc(N)c3ccccc3n2)c1 returned Pf growth 96h inactive, AMA1 RON2 block inactive, Pf growth 48h inactive[5.75 µM] and Sm TGR inh inactive.
For Cc1ccc(/C=c2\sc3nc(-c4cccnc4)nn3c2=O)cc1 the results were Pf growth 96h inconclusive, AMA1 RON2 block inactive, Pf growth 48h inactive, Sm TGR inh inactive and NS1 inh inactive.
Screening COc1ccc(C(=O)NCCn2cc(SCC(=O)NCC3CCCO3)c3ccccc32)cc1OC (stereo not given) returned Pf growth 96h 6.6µM, AMA1 RON2 block inactive, Pf growth 48h 8.3µM, Sm TGR inh inactive and NS1 inh inactive.
Screening NC(=O)/C=C/C(=O)Nc1ccc(Cl)cc1 returned Pf growth 96h inactive, AMA1 RON2 block inactive, Pf growth 48h inactive and Sm TGR inh 3.5µM.
Screening CCc1ccc(/C=C/c2c([N+](=O)[O-])c(=O)n(C)c(=O)n2C)cc1 returned Pf growth 96h inactive, AMA1 RON2 block inactive, Pf growth 48h 2.3µM, Sm TGR inh inactive and NS1 inh inactive.
O=c1ccc(Cc2ccc(Cl)cc2)n[nH]1 was read as Pf growth 96h inactive, AMA1 RON2 block inactive, Pf growth 48h inactive and NS1 inh inactive.
For O=C(c1cc(C2CC2)nn1-c1ccccc1)N1CCN(S(=O)(=O)c2cccc(F)c2)CC1 the results were Pf growth 96h inconclusive, AMA1 RON2 block inactive, Pf growth 48h 8.3µM and Sm TGR inh inactive.
For CC(=O)c1cccc(CN2CCCC(C(=O)Nc3ccc(-c4ccco4)cc3)C2)c1 (stereo not given) the results were Pf growth 96h inactive, AMA1 RON2 block inactive, Pf growth 48h 10.4µM, Sm TGR inh inconclusive and NS1 inh inactive.
Screening Oc1nc(Nc2ccc(F)cc2)sc1/C=C1\C=Nc2ccccc21 returned Pf growth 96h inconclusive, AMA1 RON2 block inactive, Pf growth 48h 13µM, Sm TGR inh inactive and NS1 inh inactive.
`COc1cccc(NC(=O)CCSc2ccc3ccccc3n2)c1` gave Pf growth 96h 6.6µM, AMA1 RON2 block inactive, Pf growth 48h inactive, Sm TGR inh inactive and NS1 inh inactive.
Screening CCOC(=O)c1ccccc1NC(=O)COC(=O)CCNS(=O)(=O)c1cccs1 returned Pf growth 96h inactive, AMA1 RON2 block inactive, Pf growth 48h inconclusive and Sm TGR inh inactive.
Screening COC1=C(Nc2ccc(OC)cc2)C(=O)C(OC)=C(Nc2ccc(OC)cc2)C1=O returned AMA1 RON2 block inactive.
For COc1ccc(C(=O)NC2CCN(CC(=O)Nc3c(C)cccc3C)CC2)cc1OC the results were Pf growth 96h inactive, AMA1 RON2 block inactive, Pf growth 48h inactive, Sm TGR inh 100µM and NS1 inh inactive.
`CN(C)c1cc[n+](Cc2c(Cl)cccc2Cl)cc1` gave Pf growth 96h 0.37µM, AMA1 RON2 block inactive, Pf growth 48h 4.65µM, Sm TGR inh inactive and NS1 inh inactive.
O=C(Nc1ccc(F)c(Cl)c1)Nc1csc2ccccc12 was read as Pf growth 96h inconclusive, AMA1 RON2 block inactive, Pf growth 48h inconclusive, Sm TGR inh inactive and NS1 inh inactive.
O=C(Nc1nc2c(s1)CCCC2)c1ccc(S(=O)(=O)N2CCCc3ccccc32)cc1 was read as Pf growth 96h 10µM, AMA1 RON2 block inactive, Pf growth 48h inconclusive, Sm TGR inh inactive and NS1 inh inactive.
Screening Cn1c2ccccc2c(=O)c2cc(C#Cc3ccccn3)ccc21 returned Pf growth 96h inconclusive, AMA1 RON2 block inactive, Pf growth 48h inactive, Sm TGR inh 20µM and NS1 inh inactive.
For Cc1cccc(CN2[C@H](CO)C=CS2(=O)=O)c1 the results were AMA1 RON2 block inactive.
For COc1ccc(-n2nc3c(c2NC(=O)COc2ccccc2)CS(=O)(=O)C3)cc1 the results were Pf growth 96h inconclusive, AMA1 RON2 block inactive, Pf growth 48h inactive, Sm TGR inh inactive and NS1 inh inactive.
`COC(=O)c1ccccc1NC(=O)c1ncoc1-c1ccco1` gave Sm TGR inh inactive.
Screening COc1ccc(-c2ccc(C#N)c(SCC(=O)NCc3ccco3)n2)cc1OC returned Pf growth 96h inconclusive, AMA1 RON2 block inactive, Pf growth 48h inconclusive, Sm TGR inh 32µM and NS1 inh inactive.
Screening CCOC(=O)[C@H]1[C@H]2COc3cc(OC)ccc3[C@@H]2N2C(=O)c3cc(F)c(F)cc3NC(=O)[C@@]12C returned Pf growth 96h 13.1µM, AMA1 RON2 block inactive, Pf growth 48h inconclusive and Sm TGR inh inactive.
For CCN(CC)C(C(=O)Nc1ccc(C(C)C)cc1)c1ccc2c(c1)OCO2 (stereo not given) the results were Pf growth 96h inactive, AMA1 RON2 block inactive, Pf growth 48h 8.28µM, Sm TGR inh inactive and NS1 inh inactive.
CCOC(=O)N1CCC(NC(=O)c2ccc3c(c2)N(Cc2ccc(C)cc2)CCS3)CC1 was read as Pf growth 96h inconclusive, AMA1 RON2 block inactive, Pf growth 48h inconclusive, Sm TGR inh inactive and NS1 inh inactive.
Screening CNc1ccccc1C(C)(C)c1cc(-c2cc(C)cc(C)c2)no1 returned Pf growth 96h 9.28µM, AMA1 RON2 block inconclusive, Pf growth 48h inconclusive, Sm TGR inh inactive and NS1 inh inactive.
CO[C@H]1[C@H](O[C@H]2O[C@@H](C)[C@@H](O[C@@H]3C[C@](C)(O)[C@H](OC(=O)CC(C)C)[C@H](C)O3)[C@@H](N(C)C)[C@@H]2O)[C@@H](CC=O)C[C@@H](C)[C@@H](O)/C=C\C=C/C[C@@H](C)OC(=O)C[C@H]1OC(C)=O was read as Pf growth 96h 0.405µM and Pf growth 48h 4.55µM.
Screening O=C(Nc1cccnc1)c1ccc(Cl)c(S(=O)(=O)N2CCOCC2)c1 returned Pf growth 96h inactive, AMA1 RON2 block inactive, Pf growth 48h inactive, Sm TGR inh inactive and NS1 inh inactive.
Screening O=C(COc1ccc(F)cc1)Nc1nnc(S(=O)(=O)N2CCc3ccccc32)s1 returned Sm TGR inh inactive.
Screening O=C(Nc1ccc(Cl)c(Cl)c1)Nc1nc(-c2ccccc2)cs1 returned Pf growth 96h 2.3µM, AMA1 RON2 block inactive, Pf growth 48h inconclusive, Sm TGR inh inactive and NS1 inh inactive.
COc1ccc(CCNC(=O)c2cc(-c3ccccc3O)n[nH]2)cc1OC was read as Pf growth 96h inactive[5.75 µM], AMA1 RON2 block inactive, Pf growth 48h 13.1µM, Sm TGR inh inactive and NS1 inh inactive.
For O=C(NC1CCCCC1)C1Cc2ccccc2CN1S(=O)(=O)c1ccc(F)cc1 (stereo not given) the results were Pf growth 96h 13.1µM, AMA1 RON2 block inactive, Pf growth 48h inconclusive, Sm TGR inh inactive and NS1 inh inactive.
`COc1ccc(N(CC(=O)NCc2ccc(Cl)cc2)S(=O)(=O)c2ccccc2[N+](=O)[O-])c(OC)c1` gave Pf growth 96h inactive, AMA1 RON2 block inactive, Pf growth 48h 8.3µM, Sm TGR inh inactive and NS1 inh inconclusive.
For Cc1ccccc1NC(=O)Cn1cc(S(=O)(=O)c2ccccc2)c(=O)c2ccccc21 the results were Sm TGR inh inactive.
`Cc1cc(C)cc(NS(=O)(=O)c2ccc3[nH]cc(C(=O)NC4CCCCC4)c(=O)c3c2)c1` gave Sm TGR inh inactive.
For CCCn1c(SCC(=O)N2CCN(C(=O)c3ccco3)CC2)nc2ccccc2c1=O the results were Pf growth 96h inactive, AMA1 RON2 block inactive, Pf growth 48h inactive and Sm TGR inh inactive.
